The experiment can be described thus: modulators of CD8 T cell-vesicle binding, confirmation, cherry-picked primary hits, two concentrations (AID 2810).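 As to all read-outs here: lower values mean blocking of vesicle binding.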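 As to percent response (vesicle binding): ratio of mean FL2 vesicle stain of CD8+ cells to that row's control.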 The note with it: 2C CD8+ T cell-vesicle binding, flow cytometry; for double positive events: CD8+/vesicle+ events. On the technique in general: A flow cytometer gives signals particle by particle.
The mark [1] stands for this setting: at 15.4 µM, stronger effect = lower value.

About 65 (5%) of roughly 1,200 compounds were called active.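 The calls were made as follows: active = at either tested dose, response and 90th-percentile vesicle-stain brightness of CD8 cells under set limits and under 9% cells vesicle-bound; inactive = the rest.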 Shown is part of a subset that was picked to be rich in actives.

As for `Nc1ccccc1C(=O)N/N=C1\C2CN3CCN(C2)CC1(c1ccccc1)C3`, the double positive events reads like this: (at 7.7 µM) 20%; under setting [1], 18.6%. Moreover, the percent response (vesicle binding) was 176% (inactive) under setting [1] and 839% (response, at 7.7 µM).
Turning to `Cc1ccc(O)c(CCc2ccccc2)n1`, the double positive events came out at 15.8% (at 7.7 µM) and 2.8% under setting [1]. Also, the percent response (vesicle binding) under setting [1] is 113% (inactive) and the percent response (vesicle binding) (response, at 7.7 µM) was found to be 128%.
For the compound `Cc1nc2sc(C(c3ccccc3)N3CCN(c4ccccc4F)CC3)c(O)n2n1` (stereo unspecified), the double positive events is 38.2% (at 7.7 µM) and 4.2% under setting [1]. Further, the percent response (vesicle binding) reads like this: under setting [1], 142% (inactive); (response, at 7.7 µM) 239%.
In the case of `COc1ccc(N(CC(=O)O)S(C)(=O)=O)cc1OC`, the double positive events (at 7.7 µM) was found to be 24.1% and the double positive events under setting [1] is 30.5%. In addition, the percent response (vesicle binding) under setting [1] is 229% (inactive) and the percent response (vesicle binding) (response, at 7.7 µM) amounted to 691%.
As to `Cc1ccccc1/C(N)=N/OC(=O)c1cccs1`, the double positive events is 12.4% (at 7.7 µM) and 17.9% under setting [1]. Also, the percent response (vesicle binding) under setting [1] is 190% (inactive) and the percent response (vesicle binding) (response, at 7.7 µM) worked out at 217%.
Take `CC(/C=C/c1ccc(C)o1)=C\C(=O)O`: the double positive events reads like this: (at 7.7 µM) 19.1%; under setting [1], 19.8%. The percent response (vesicle binding) was 196% (inactive) under setting [1] and 227% (response, at 7.7 µM).
`COc1ccc(F)c(CN2CCC(n3nccc3NC(=O)C3CCOC3)CC2)c1` (stereo unspecified): the double positive events reads like this: (at 7.7 µM) 29.1%; under setting [1], 10.9%. The percent response (vesicle binding) reads like this: under setting [1], 235% (inactive); (response, at 7.7 µM) 538%.
Taken in the same sequence, the figures for `O=C(O)CCc1ccc(S(=O)(=O)N2CCOCC2)cc1` were 20.5%, 28.7%, 274% (inactive) and 233%.
As to `O=C1N=C(N2CCOCC2)S/C1=C\c1cccs1`, the double positive events runs as follows: (at 7.7 µM) 8.6%; under setting [1], 6.3%. The percent response (vesicle binding) runs as follows: under setting [1], 248% (inactive); (response, at 7.7 µM) 332%.
Regarding `COc1ccc([C@H]2CC(=O)C=C(c3ccc4c5c(cccc35)CC4)C2)cc1`, the double positive events is 6.5% (at 7.7 µM) and 29.8% under setting [1]. Besides, the percent response (vesicle binding) reads like this: under setting [1], 626% (inactive); (response, at 7.7 µM) 271%.
The matching figures for `Cc1ccc(S(=O)(=O)N2CCN(c3ncnc4ccccc34)CC2)cc1`: 6.7%, 15.5%, 103% (inactive) and 116%.
Regarding `O=C(/C=C/c1ccccc1)OCC(=O)c1ccc[nH]1`, the double positive events is, setting by setting: (at 7.7 µM) 14.3%; under setting [1], 30.2%. The percent response (vesicle binding) was 439% (inactive) under setting [1] and 424% (response, at 7.7 µM).
Taken in the same sequence, the figures for `COc1ccc(CCCC(=O)NC(C)c2ccccc2)cc1` (stereo unspecified) were 12.2%, 15.2%, 93.8% (inactive) and 104%.
Taken in the same sequence, the figures for `CC(NS(=O)(=O)c1ccc(Cl)c(Cl)c1)C(=O)OCC(=O)N1CCCCCC1` (stereo unspecified) were 27.5%, 12.9%, 182% (inactive) and 284%.
For `CCCCCCCCn1c2c(c(=N)c3c1CCC3)CCCC2`, the double positive events is, setting by setting: (at 7.7 µM) 1.8%; under setting [1], 5.8%. Moreover, the percent response (vesicle binding) is, setting by setting: under setting [1], 46.9% (active); (response, at 7.7 µM) 54.6%.
Regarding `CCn1cc(CNC(=O)c2ccc(Cl)c([N+](=O)[O-])c2)c(C)n1`, the double positive events is 18.4% (at 7.7 µM) and 8.4% under setting [1]. For the same compound, the percent response (vesicle binding) was 244% (inactive) under setting [1] and 301% (response, at 7.7 µM).
The matching figures for `CCOC(=O)c1sc(NC(=O)CSc2ncn[nH]2)c(C#N)c1C`: 36.7%, 26.4%, 617% (inactive) and 394%.
Regarding `NC(=O)CCS(=O)(=O)CCN1CCN(S(=O)(=O)c2ccc3c(c2)CCC3)CC1`, the double positive events was 17.1% (at 7.7 µM) and 7.7% under setting [1]. Moreover, the percent response (vesicle binding) reads like this: under setting [1], 43.5% (active); (response, at 7.7 µM) 183%.
Take `C=CCNC(=O)c1c(Cl)nc(C)c([N+](=O)[O-])c1C`: the double positive events (at 7.7 µM) came to 28.7% and the double positive events under setting [1] stood at 11.5%. Moreover, the percent response (vesicle binding) is, setting by setting: under setting [1], 144% (inactive); (response, at 7.7 µM) 122%.
In the case of `COc1ccccc1CNC(=O)COc1ccc(C)cc1`, the double positive events by setting is: (at 7.7 µM) 13.1%; under setting [1], 5.2%. The percent response (vesicle binding) by setting is: under setting [1], 56.4% (active); (response, at 7.7 µM) 222%.
`CC(=O)NN1C(=O)c2ccccc2NC1c1ccco1` (stereo unspecified): the double positive events stood at 23% (at 7.7 µM) and 11.1% under setting [1]. Also, the percent response (vesicle binding) under setting [1] is 280% (inactive) and the percent response (vesicle binding) (response, at 7.7 µM) was found to be 361%.
Taken in the same sequence, the figures for `CCOC(=O)c1cnc2nc(C)nn2c1N` were 10.5%, 10.6%, 70.8% (inactive) and 113%.
On to `O=C(N/N=C/c1cccc(OCc2ccccc2)c1)c1ccc(Br)cc1`, for which the double positive events was found to be 9.6% (at 7.7 µM) and 0.9% under setting [1]. The percent response (vesicle binding) is 36% (active) under setting [1] and 128% (response, at 7.7 µM).
`COCCN1C(=O)C(=O)/C(=C(/O)c2cccc(OC)c2)C1c1ccc(C)o1` (stereo unspecified): the double positive events came to 12.5% (at 7.7 µM) and 16.5% under setting [1]. In addition, the percent response (vesicle binding) under setting [1] is 205% (inactive) and the percent response (vesicle binding) (response, at 7.7 µM) amounted to 173%.
As for `CN1CCN(c2oc(-c3ccc([N+](=O)[O-])cc3)nc2C#N)CC1`, the double positive events by setting is: (at 7.7 µM) 8.5%; under setting [1], 9.4%. Also, the percent response (vesicle binding) was 143% (inactive) under setting [1] and 149% (response, at 7.7 µM).
As to `COc1ccc(NC(=O)COC(=O)c2cc(Cl)ccc2O)cc1S(=O)(=O)N1CCCCC1`, the double positive events runs as follows: (at 7.7 µM) 27%; under setting [1], 23.1%. The percent response (vesicle binding) was 366% (inactive) under setting [1] and 227% (response, at 7.7 µM).
Turning to `O=C1CC(c2nc3ccccc3[nH]2)CN1Cc1ccccc1` (stereo unspecified), the double positive events by setting is: (at 7.7 µM) 17.2%; under setting [1], 4.3%. Moreover, the percent response (vesicle binding) under setting [1] is 50.8% (active) and the percent response (vesicle binding) (response, at 7.7 µM) came to 341%.
Take `Cc1ccc(S(=O)(=O)N2CCC(NC(=O)c3ccccc3)CC2)cc1`: the double positive events by setting is: (at 7.7 µM) 28.6%; under setting [1], 28.6%. In addition, the percent response (vesicle binding) runs as follows: under setting [1], 425% (inactive); (response, at 7.7 µM) 558%.
As for `CS(=O)(=O)NCc1ccccc1Br`, the double positive events is, setting by setting: (at 7.7 µM) 31%; under setting [1], 2.7%. Also, the percent response (vesicle binding) is 34% (active) under setting [1] and 371% (response, at 7.7 µM).
Taken in the same sequence, the figures for `O=C(N/N=C/c1cccc(OC(=O)c2ccccc2Cl)c1)c1cccnc1` were 25.8%, 10%, 87% (inactive) and 350%.
With `COc1ccc(CNc2nnnn2C)cc1`, the double positive events runs as follows: (at 7.7 µM) 28.6%; under setting [1], 12.4%. Also, the percent response (vesicle binding) is, setting by setting: under setting [1], 192% (inactive); (response, at 7.7 µM) 376%.
As to `CCCOc1ccc(N2C(=O)CC(N(O)c3ccccc3)C2=O)cc1` (stereo unspecified), the double positive events runs as follows: (at 7.7 µM) 17.3%; under setting [1], 14.6%. In addition, the percent response (vesicle binding) is, setting by setting: under setting [1], 158% (inactive); (response, at 7.7 µM) 254%.
For the compound `O=C(c1ccc(Cl)cc1)N1CCC(C(=O)N2CCN(c3ncccn3)CC2)CC1`, the double positive events is, setting by setting: (at 7.7 µM) 27.3%; under setting [1], 6.4%. Also, the percent response (vesicle binding) is 173% (inactive) under setting [1] and 114% (response, at 7.7 µM).
As for `O=C(NC(=S)Nc1nc(-c2ccccc2)cs1)c1cccs1`, the double positive events turned out to be 16.9% (at 7.7 µM) and 1.5% under setting [1]. Further, the percent response (vesicle binding) under setting [1] was 48.9% (active) and the percent response (vesicle binding) (response, at 7.7 µM) stood at 238%.

(Values after PubChem BioAssay AID2810 (NMMLSC, 2010).)
